D2 PAM-1 = Beta-Arrestin HTS for Positive Allosteric Modulators of the Human D2 Dopamine Receptor: Potentiators; AID 624464, 2012; D(2) dopamine receptor (Homo sapiens), P14416; 360,000 tested, 0.23% active; DiscoveRx D2 beta-arrestin cells, luminescence, 90 min; 100% = 57 uM dopamine signal; potentiation, % (test concentration not listed); in the data active = potentiation above about 50%
Target sequence (P14416 whole entry, looked up): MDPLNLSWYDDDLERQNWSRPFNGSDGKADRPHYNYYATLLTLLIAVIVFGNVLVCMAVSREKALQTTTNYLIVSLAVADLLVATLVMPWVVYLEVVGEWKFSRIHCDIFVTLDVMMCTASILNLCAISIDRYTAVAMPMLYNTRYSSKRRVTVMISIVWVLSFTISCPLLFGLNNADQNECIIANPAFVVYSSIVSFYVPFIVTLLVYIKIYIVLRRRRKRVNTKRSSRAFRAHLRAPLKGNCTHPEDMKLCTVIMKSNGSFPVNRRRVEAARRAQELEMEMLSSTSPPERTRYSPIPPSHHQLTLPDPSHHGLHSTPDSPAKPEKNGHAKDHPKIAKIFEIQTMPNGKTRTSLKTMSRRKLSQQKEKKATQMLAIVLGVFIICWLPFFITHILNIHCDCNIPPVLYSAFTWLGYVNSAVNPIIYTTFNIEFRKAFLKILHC
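PathHunter D2 cells, attached overnight at 37 deg C, received compound in DMSO plus dopamine at EC20 (50 nM final) for 90 min at 37 deg C. Beta-arrestin recruitment was read as luminescence after 1 h with detection reagent at ambient temperature.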
D2 ag-1 = Beta-Arrestin HTS for Positive Allosteric Modulators of the Human D2 Dopamine Receptor: Agonists; D(2) dopamine receptor (Homo sapiens), P14416; 360,000 tested, 0.084% active; activation, % (no concentration beside the values); DiscoveRx PathHunter D2 beta-arrestin, luminescence, 90 min; 100% = 57 uM dopamine signal; in the data active = activation above about 40%
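Agonist mode: compounds alone added to overnight-plated D2 PathHunter cells for 90 min at 37 C, with 57 uM final dopamine (EC100) defining full response. Beta-arrestin recruitment detected by chemiluminescent reagent, read after 1 h at ambient temperature.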
D2 ag-2 = HTS Assay for Allosteric Agonists of the Human D2 Dopamine Receptor: Primary Screen for Agonists; HEK293 T-REx D2 cells, calcium flux agonist mode; activation, % at 2 µM; D(2) dopamine receptor (Homo sapiens), P14416; 340,000 tested, 0.53% active;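 active = activation over 3 SD above normal in the single-dose calcium agonist read, cut at about 30% in these data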; note: 0% is about no effect
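In this primary screen, compounds producing a positive calcium signal within 180 s of addition to tetracycline-induced, force-coupled HEK293 Trex D2 cells are flagged; cells are dye-loaded with a no-wash calcium kit beforehand.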
D2 PAM-2 = HTS Assay for Positive Allosteric Modulators of the Human D2 Dopamine Receptor: Primary Screen for Potentiators. potentiation, % at 10 µM. 340,000 tested, 0.34% active. HEK293 T-REx D2, calcium flux, EC20 dopamine potentiation;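 active = potentiation over 3 SD above the plate norm, cut at about 30% in these data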; note: 0% is about no effect
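Potentiation of an EC20 dopamine calcium response measured kinetically over 180 s, after a preceding 180 s compound-only read flagging agonists. Cells: inducible Hek293 Trex D2 line, 4000/well, cultured overnight at 30 C before dye loading.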
D2 antagonist = HTS Assay for Allosteric Antagonists of the Human D2 Dopamine Receptor: Primary Screen for Antagonists; HEK293 TREx D2 cells, calcium flux, dopamine EC80; AID 485344, 2010; 340,000 tested, 2% active; inhibition, % at 10 µM; D(2) dopamine receptor (Homo sapiens), P14416; in the data active = inhibition above about 30%; inactive = below that, where a call was filed; note: 0% is about no effect
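Cells plated overnight at 30 C with tetracycline; no-wash calcium dye, 30–90 min RT; 10 s baseline; compound pinned; 180 s read; EC80 dopamine added; another 180 s read.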
Starred values were filed as active, the others as inactive. This is a sample that favours compounds with a hit; in the whole collection about 2.4% have one here.

What do the screens show for `CN1/C(=C\C(=O)C[n+]2ccc(C(=O)c3ccccc3)cc2)C(C)(C)c2ccccc21`?
D2 PAM-1: 53*; D2 ag-1: 6; D2 ag-2: 2; D2 PAM-2: -3; D2 antagonist: 15

What do the screens show for `COc1cccc(C(=O)O/N=C(\N)c2ccccn2)c1`?
D2 PAM-1: 55*; D2 ag-1: 13; D2 ag-2: 1; D2 PAM-2: -2; D2 antagonist: -8

What do the screens show for `C/C=C(/C)C(=O)OC1CC(C)(C)C[C@H]2C3=CC[C@@H]4[C@@]5(C)CCC(O[C@@H]6O[C@@H](C(=O)O)[C@@H](O)C(O[C@@H]7OC[C@H](O)[C@@H](O)[C@@H]7O[C@@H]7OC(CO)C(O)[C@@H](O)[C@@H]7O)C6O[C@@H]6OC(CO)C(O)C(O)C6O)[C@@](C)(CO)[C@@H]5CC[C@]4(C)[C@]3(C)CC(O)[C@@]12CO` (stereo partly drawn)?
D2 PAM-1: -21; D2 ag-1: 13

What do the screens show for `O=C(Nc1ccc(Cl)cc1)NC1CCCC1Cc1ccco1` (stereo not drawn)?
D2 PAM-1: -25; D2 ag-1: -3; D2 ag-2: 1; D2 PAM-2: -16; D2 antagonist: 53*

What do the screens show for `Cc1nn(Cc2ccc([N+](=O)[O-])cc2)c(=O)n1-c1c(F)cccc1F`?
D2 PAM-1: -8; D2 ag-1: 1; D2 ag-2: 0; D2 PAM-2: -1; D2 antagonist: 37*

Results for O=C(CCNS(=O)(=O)c1cccs1)NC1CCN(Cc2ccccc2)CC1 ?
D2 PAM-1: -12; D2 ag-1: 0; D2 ag-2: 1; D2 PAM-2: -34; D2 antagonist: 41*

How did COc1ccccc1NS(=O)(=O)c1cccc(N2CC(O)=C(c3ccccc3)C2=N)c1 do in these assays?
D2 PAM-1: -8; D2 ag-1: -3; D2 ag-2: 1; D2 PAM-2: -7; D2 antagonist: 11

What do the screens show for `COCCN1Cc2cccc(C(=O)Nc3ccc(C)cc3)c2C1=O`?
D2 PAM-1: 0; D2 ag-1: 2; D2 ag-2: 1; D2 PAM-2: 4; D2 antagonist: 41*

What do the screens show for `COc1ccc(NC(=O)CN2CCN(c3ccc(F)cc3)CC2)cc1Cl`?
D2 PAM-1: -20; D2 ag-1: -3; D2 ag-2: 1; D2 PAM-2: -4; D2 antagonist: 5

Results for COC(=O)CSc1nnc(-c2ccc(S(=O)(=O)NCc3cccs3)cc2)o1 ?
D2 PAM-1: -8; D2 ag-1: -1; D2 ag-2: 0; D2 PAM-2: -10; D2 antagonist: 0

How did Cc1csc(/C(=N/OC(=O)c2ccco2)C(N)=O)n1 do in these assays?
D2 PAM-1: -3; D2 ag-1: -4; D2 ag-2: 0; D2 PAM-2: 4; D2 antagonist: 42*

Results for O=C1CC(c2ccc3c(c2)OCO3)c2cc3c(cc2N1)OCO3 (stereo not drawn) ?
D2 PAM-1: -7; D2 ag-1: 1; D2 ag-2: 1; D2 PAM-2: 2; D2 antagonist: -22

What do the screens show for `COc1cccc(NC(=S)Nc2cc(C)cc(C)n2)c1`?
D2 PAM-1: -6; D2 ag-1: -2; D2 ag-2: 0; D2 PAM-2: 8; D2 antagonist: 44*

How did COCC(=O)N1CCN(c2cccc(Cl)c2)CC1 do in these assays?
D2 PAM-1: -2; D2 ag-1: -5; D2 ag-2: 0; D2 PAM-2: 6; D2 antagonist: -17

What do the screens show for `CCn1c(C(=O)NCc2ccc(OC(C)C)cc2)cc2oc3ccccc3c21`?
D2 ag-2: 0; D2 PAM-2: 4

What do the screens show for `Cn1nc(C(=O)OCC(=O)N2CCc3ccccc32)c2ccccc2c1=O`?
D2 PAM-1: -21; D2 ag-1: -1; D2 ag-2: -1; D2 PAM-2: 32*; D2 antagonist: 8

Results for CCOC(=O)C1CCN(C(=O)Cn2nc(C)n3c(cc4sccc43)c2=O)CC1 ?
D2 ag-2: 0; D2 PAM-2: -2

What do the screens show for `COCCNC(=O)CCCC(=O)NCCOC`?
D2 PAM-1: -5; D2 ag-1: -2; D2 ag-2: 0; D2 PAM-2: 1; D2 antagonist: 4

How did CC(C)Cc1nnc(NC(=O)c2cc(-c3ccccc3)nc3ccccc23)s1 do in these assays?
D2 PAM-1: -5; D2 ag-1: -2; D2 ag-2: 1; D2 PAM-2: 30*; D2 antagonist: 7

Results for O=C(NNC(=S)Nc1ccccc1)c1ccncc1 ?
D2 PAM-1: -10; D2 ag-1: -7; D2 ag-2: 0; D2 PAM-2: 31*; D2 antagonist: -21

What do the screens show for `OCCC1CN(Cc2ccc(F)cc2Cl)CCN1CCc1ccccc1` (stereo not drawn)?
D2 PAM-1: -24; D2 ag-1: 3; D2 ag-2: 0; D2 PAM-2: -18; D2 antagonist: 30

How did C=CCc1cc(OC)ccc1OCCOCCN1CCc2ccccc2C1 do in these assays?
D2 PAM-1: -18; D2 ag-1: 0; D2 ag-2: -1; D2 PAM-2: -25; D2 antagonist: 84*

What do the screens show for `CC(C)Oc1ccc(CNC(=O)c2ccc(Cn3c(=O)c4cccn4c4cccnc43)cc2)cc1`?
D2 ag-2: 0; D2 PAM-2: -3

What do the screens show for `C=CCn1c(=O)c(C#N)cc2c(=O)n3ccccc3nc21`?
D2 PAM-1: -7; D2 ag-1: -1; D2 ag-2: 0; D2 PAM-2: 1; D2 antagonist: 58*

Results for O=S(=O)(CCc1nc2ccccc2s1)c1ccc(Cl)cc1 ?
D2 PAM-1: 7; D2 ag-1: 2; D2 ag-2: 0; D2 PAM-2: 0; D2 antagonist: -8

Results for Cn1c(SCC(=O)c2ccc3c(c2)NC(=O)CO3)nc2ccccc21 ?
D2 PAM-1: -5; D2 ag-1: 5; D2 ag-2: 2; D2 PAM-2: 3; D2 antagonist: -13

Results for O=c1cc(N2CCCCC2)c(-c2ccccc2)nn1Cc1c(Cl)cccc1Cl ?
D2 PAM-1: -10; D2 ag-1: -4; D2 ag-2: 0; D2 PAM-2: 16; D2 antagonist: 32*

How did COc1ccc(C2CC(=O)N(CC(=O)Nc3ccc(C(C)=O)cc3)c3ccccc3S2)cc1OC (stereo not drawn) do in these assays?
D2 ag-2: 0; D2 PAM-2: 21

What do the screens show for `O=C(NC1CCN(Cc2ccccc2)CC1)C12CC3CC(CC(C3)C1)C2`?
D2 PAM-1: -16; D2 ag-1: -2; D2 ag-2: 1; D2 PAM-2: -29; D2 antagonist: 32*

Assay outcomes deposited in PubChem BioAssay by National Center for Advancing Translational Sciences (NCATS).
